In all, about 8,300 sequences were measured (“log2 fold change of degron read counts, EGFP-low vs EGFP+ sorted cells (limma voom), compound-induced degradation”: median about -1.1, highest 2% from about 3.2 on). The entries come from a sample that favours the highest values as a whole.
Target: T1, CRBN, Q96SW2
T1 chain: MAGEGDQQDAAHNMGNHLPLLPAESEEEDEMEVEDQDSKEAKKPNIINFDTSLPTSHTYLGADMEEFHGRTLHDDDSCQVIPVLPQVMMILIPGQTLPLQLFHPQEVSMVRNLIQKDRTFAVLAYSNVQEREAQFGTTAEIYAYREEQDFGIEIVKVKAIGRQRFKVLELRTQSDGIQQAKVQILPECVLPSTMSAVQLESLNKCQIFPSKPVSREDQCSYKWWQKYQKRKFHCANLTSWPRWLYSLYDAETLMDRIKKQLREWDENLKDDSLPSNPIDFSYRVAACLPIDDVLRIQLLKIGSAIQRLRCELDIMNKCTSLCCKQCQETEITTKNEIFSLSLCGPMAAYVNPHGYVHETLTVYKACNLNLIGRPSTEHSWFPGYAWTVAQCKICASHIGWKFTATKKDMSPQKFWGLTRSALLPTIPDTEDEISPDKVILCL
Assay: log2 fold change of degron read counts, EGFP-low vs EGFP+ sorted cells (limma voom), compound-induced degradation; higher = more compound-induced degradation of the degron-EGFP fusion; degrons are variants of IKZF1/3 zinc finger 2; compound dose not given here
Conditions: Jurkat, 18 h
Description: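 Pooled library of 8380 IKZF3 ZF2 degron mutants (positions 146-167 varied within the IKZF3 130-189 degron; only the varied core is printed, flanks not printed) fused to EGFP with IRES-mCherry, lentivirally expressed in Jurkat cells. mCherry+ cells were treated with one IMiD compound for 18 h (dose not stated) and FACS-sorted into EGFP-low and EGFP+ populations. Degron sequences were counted by NGS, and log2FC (EGFP-low vs EGFP+) was estimated by limma voom over 3 biological replicates.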

[1] = compound: compound 19 (5-tert-butyl-thalidomide)
[2] = compound: compound 22 (5-morpholino-thalidomide)
[3] = compound: compound 33 (diphenyl IMiD analogue)
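Note: pooled lentiviral library of zinc finger degron-EGFP fusions in mCherry-positive Jurkat cells, FACS-sorted after compound exposure, with degron abundance counted by next-generation sequencing.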

In the case of FQCEICGRNFTQKGNLLRHIKL [46F_47Q_49E_50I_52G_53R_54N_55F_67L_, Q9UKT9], the “log2 fold change of degron read counts” value [1] is reported as -2.38, the “log2 fold change of degron read counts” value [2] is reported as -2.7 and the “log2 fold change of degron read counts” value [3] is reported as -0.772. The “log2 fold change of degron read counts” value (compound: thalidomide) was 0.915.

In the case of FACPQCGAHFTQKGNLLRHIKL [46F_47A_49P_50Q_52G_53A_54H_55F_67L_, Q9UKT9], the “log2 fold change of degron read counts” value [1] is reported as 0.167, the “log2 fold change of degron read counts” value [2] is reported as -2 and the “log2 fold change of degron read counts” value [3] is reported as -1.13. The “log2 fold change of degron read counts” value (compound: thalidomide) was -1.72.

For FRCPQCGAYFTQKGNLLRHIKL [46F_47R_49P_50Q_52G_53A_54Y_55F_67L_, Q9UKT9], the “log2 fold change of degron read counts” value [1] was -1.85, the “log2 fold change of degron read counts” value [2] was -1.73 and the “log2 fold change of degron read counts” value [3] was -0.273. For the same sequence, the “log2 fold change of degron read counts” value (compound: thalidomide) was -0.427.

FICNICGAPFTQKGNLLRHIKL [46F_47I_49N_50I_52G_53A_54P_55F_67L_, Q9UKT9] was tested, and the “log2 fold change of degron read counts” value [1] was 1.31, the “log2 fold change of degron read counts” value [2] was 3.43 and the “log2 fold change of degron read counts” value [3] was 2.32. The “log2 fold change of degron read counts” value (compound: thalidomide) was 2.76.

FLCNICGAPFTQKGNLLRHIKL [46F_47L_49N_50I_52G_53A_54P_55F_67L_, Q9UKT9] was tested, and the “log2 fold change of degron read counts” value [1] was 1.46, the “log2 fold change of degron read counts” value [2] was 1.8 and the “log2 fold change of degron read counts” value [3] was 2.1. The “log2 fold change of degron read counts” value (compound: thalidomide) was 2.49.

With FVCNQCGAPFTQKGNLLRHIKL [46F_47V_49N_50Q_52G_53A_54P_55F_67L_, Q9UKT9] the “log2 fold change of degron read counts” value [1] was -1.48, the “log2 fold change of degron read counts” value [2] was 0.603 and the “log2 fold change of degron read counts” value [3] was -0.000403. The “log2 fold change of degron read counts” value (compound: thalidomide) was 0.468.

For FVCNICGAPFTQKGNLLRHIKL [46F_47V_49N_50I_52G_53A_54P_55F_67L_, Q9UKT9], the “log2 fold change of degron read counts” value [1] was 1.87, the “log2 fold change of degron read counts” value [2] was 3.32 and the “log2 fold change of degron read counts” value [3] was 2.44. The “log2 fold change of degron read counts” value (compound: thalidomide) was 3.33.

In the case of FTCNICGAPFTQKGNLLRHIKL [46F_47T_49N_50I_52G_53A_54P_55F_67L_, Q9UKT9], the “log2 fold change of degron read counts” value [1] is reported as 2.03, the “log2 fold change of degron read counts” value [2] is reported as 3.03 and the “log2 fold change of degron read counts” value [3] is reported as 2.21. The “log2 fold change of degron read counts” value (compound: thalidomide) was 2.73.

FECNICGAPFTQKGNLLRHIKL [46F_47E_49N_50I_52G_53A_54P_55F_67L_, Q9UKT9] was tested, and the “log2 fold change of degron read counts” value [1] was 0.92, the “log2 fold change of degron read counts” value [2] was -1.22 and the “log2 fold change of degron read counts” value [3] was 0.793. For the same sequence, the “log2 fold change of degron read counts” value (compound: thalidomide) was 1.96.

For FNCNICGAPFTQKGNLLRHIKL [46F_47N_49N_50I_52G_53A_54P_55F_67L_, Q9UKT9], the “log2 fold change of degron read counts” value [1] was 3.04, the “log2 fold change of degron read counts” value [2] was 1.9 and the “log2 fold change of degron read counts” value [3] was 0.574. The “log2 fold change of degron read counts” value (compound: thalidomide) was 0.97.

For FYCNICGAPFTQKGNLLRHIKL [46F_47Y_49N_50I_52G_53A_54P_55F_67L_, Q9UKT9], the “log2 fold change of degron read counts” value [1] was 3.87, the “log2 fold change of degron read counts” value [2] was 3.54 and the “log2 fold change of degron read counts” value [3] was 2.43. The “log2 fold change of degron read counts” value (compound: thalidomide) was 1.04.

In the case of FRCNICGAPFTQKGNLLRHIKL [46F_47R_49N_50I_52G_53A_54P_55F_67L_, Q9UKT9], the “log2 fold change of degron read counts” value [1] is reported as 2.88, the “log2 fold change of degron read counts” value [2] is reported as 3.49 and the “log2 fold change of degron read counts” value [3] is reported as 3.05. The “log2 fold change of degron read counts” value (compound: thalidomide) was 3.38.

In the case of FRCEICGRPFTQKGNLLRHIKL [46F_47R_49E_50I_52G_53R_54P_55F_67L_, Q9UKT9], the “log2 fold change of degron read counts” value [1] is reported as -0.208, the “log2 fold change of degron read counts” value [2] is reported as 1.72 and the “log2 fold change of degron read counts” value [3] is reported as 2.22. For the same sequence, the “log2 fold change of degron read counts” value (compound: thalidomide) was 2.06.

For FNCPICGHTFTQKGNLLRHIKL [46F_47N_49P_50I_52G_53H_54T_55F_67L_, Q9UKT9], the “log2 fold change of degron read counts” value [1] was -2.31, the “log2 fold change of degron read counts” value [2] was -2.29 and the “log2 fold change of degron read counts” value [3] was -2.08. The “log2 fold change of degron read counts” value (compound: thalidomide) was -2.24.

For FFCEICGRSFTQKGNLLRHIKL [46F_47F_49E_50I_52G_53R_54S_55F_67L_, Q9UKT9], the “log2 fold change of degron read counts” value [1] was 0.599, the “log2 fold change of degron read counts” value [2] was 0.147 and the “log2 fold change of degron read counts” value [3] was -0.0546. The “log2 fold change of degron read counts” value (compound: thalidomide) was -0.893.

For FNCEQCGACFTQKGNLLRHIKL [46F_47N_49E_50Q_52G_53A_54C_55F_67L_, Q9UKT9], the “log2 fold change of degron read counts” value [1] was -1.28, the “log2 fold change of degron read counts” value [2] was -2.78 and the “log2 fold change of degron read counts” value [3] was -2.07. For the same sequence, the “log2 fold change of degron read counts” value (compound: thalidomide) was -2.41.

For FFCPICGHDFTQKGNLLRHIKL [46F_47F_49P_50I_52G_53H_54D_55F_67L_, Q9UKT9], the “log2 fold change of degron read counts” value [1] was -2.5, the “log2 fold change of degron read counts” value [2] was -3.06 and the “log2 fold change of degron read counts” value [3] was -2.39. The “log2 fold change of degron read counts” value (compound: thalidomide) was -2.25.

In the case of FLCEICGAYFTQKGNLLRHIKL [46F_47L_49E_50I_52G_53A_54Y_55F_67L_, Q9UKT9], the “log2 fold change of degron read counts” value [1] is reported as 0.402, the “log2 fold change of degron read counts” value [2] is reported as -0.763 and the “log2 fold change of degron read counts” value [3] is reported as 0.888. For the same sequence, the “log2 fold change of degron read counts” value (compound: thalidomide) was 1.03.

With FFCNICGAPFTQKGNLLRHIKL [46F_47F_49N_50I_52G_53A_54P_55F_67L_, Q9UKT9] the “log2 fold change of degron read counts” value [1] was 3.82, the “log2 fold change of degron read counts” value [2] was 3.29 and the “log2 fold change of degron read counts” value [3] was 1.81. For the same sequence, the “log2 fold change of degron read counts” value (compound: thalidomide) was 0.893.

With FHCNICGAPFTQKGNLLRHIKL [46F_47H_49N_50I_52G_53A_54P_55F_67L_, Q9UKT9] the “log2 fold change of degron read counts” value [1] was 3.64, the “log2 fold change of degron read counts” value [2] was 3.01 and the “log2 fold change of degron read counts” value [3] was 1.94. The “log2 fold change of degron read counts” value (compound: thalidomide) was 1.11.

With FACNICGAPFTQKGNLLRHIKL [46F_47A_49N_50I_52G_53A_54P_55F_67L_, Q9UKT9] the “log2 fold change of degron read counts” value [1] was 3, the “log2 fold change of degron read counts” value [2] was 2.25 and the “log2 fold change of degron read counts” value [3] was 0.28. For the same sequence, the “log2 fold change of degron read counts” value (compound: thalidomide) was 1.19.

With FHCNQCGAPFTQKGNLLRHIKL [46F_47H_49N_50Q_52G_53A_54P_55F_67L_, Q9UKT9] the “log2 fold change of degron read counts” value [1] was -0.273, the “log2 fold change of degron read counts” value [2] was -1.39 and the “log2 fold change of degron read counts” value [3] was -1.33. For the same sequence, the “log2 fold change of degron read counts” value (compound: thalidomide) was -1.72.

In the case of FMCNICGAPFTQKGNLLRHIKL [46F_47M_49N_50I_52G_53A_54P_55F_67L_, Q9UKT9], the “log2 fold change of degron read counts” value [1] is reported as 2.52, the “log2 fold change of degron read counts” value [2] is reported as 3.05 and the “log2 fold change of degron read counts” value [3] is reported as 3.24. The “log2 fold change of degron read counts” value (compound: thalidomide) was 2.42.

For FKCNICGAPFTQKGNLLRHIKL [46F_47K_49N_50I_52G_53A_54P_55F_67L_, Q9UKT9], the “log2 fold change of degron read counts” value [1] was 1.75, the “log2 fold change of degron read counts” value [2] was 0.553 and the “log2 fold change of degron read counts” value [3] was -1.66. The “log2 fold change of degron read counts” value (compound: thalidomide) was 1.84.

With FQCNICGAPFTQKGNLLRHIKL [46F_47Q_49N_50I_52G_53A_54P_55F_67L_, Q9UKT9] the “log2 fold change of degron read counts” value [1] was 2.35, the “log2 fold change of degron read counts” value [2] was 3.09 and the “log2 fold change of degron read counts” value [3] was 1.74. For the same sequence, the “log2 fold change of degron read counts” value (compound: thalidomide) was 3.71.

FSCNICGAPFTQKGNLLRHIKL [46F_47S_49N_50I_52G_53A_54P_55F_67L_, Q9UKT9] was tested, and the “log2 fold change of degron read counts” value [1] was 2.52, the “log2 fold change of degron read counts” value [2] was 2.26 and the “log2 fold change of degron read counts” value [3] was 1.18. For the same sequence, the “log2 fold change of degron read counts” value (compound: thalidomide) was 1.71.

FDCNICGAPFTQKGNLLRHIKL [46F_47D_49N_50I_52G_53A_54P_55F_67L_, Q9UKT9] was tested, and the “log2 fold change of degron read counts” value [1] was 0.00765, the “log2 fold change of degron read counts” value [2] was 0.55 and the “log2 fold change of degron read counts” value [3] was -0.25. For the same sequence, the “log2 fold change of degron read counts” value (compound: thalidomide) was 0.701.

With FWCEICGRFFTQKGNLLRHIKL [46F_47W_49E_50I_52G_53R_54F_55F_67L_, Q9UKT9] the “log2 fold change of degron read counts” value [1] was 1.04, the “log2 fold change of degron read counts” value [2] was 1.16 and the “log2 fold change of degron read counts” value [3] was 0.269. The “log2 fold change of degron read counts” value (compound: thalidomide) was -0.94.
